Many of the other results were omitted from the sample, so hits are more common in it than they were.
Methyltransferases: Primary Screen for Target Class Profiling of Small Molecule Inhibitors of Methyltransferases; calls only at 40 µM; AID 1745853, 2022; 3.9% of 25,000 active; purified enzyme, MTase-Glo SAH luminescence; hits give low values; call rule not given here
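Each enzyme was assayed with SAM and its substrate. SAH formation detected by MTase-Glo luminescence; single-point 40 uM screen[…].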
* marks the source's active call; other numbers are inactive results; i = inactive; + = active, no number; ! = not confirmed by another sample. On the % scale 0 is the no-effect control and ±100 the full control effect.

SMILES	Methyltransferases
COc1cc(/C=C/C(=O)OCC2OC(OC3(CO)OC(CO)C(O)C3O)C(O)C(O)C2O)ccc1O (stereo not drawn)	+
CCc1cc2c(cc3n2CC(C)(C(=O)NC2CCC(C)CC2)N(Cc2ccc(OC)cc2)C3=O)s1 (stereo not drawn)	i
COc1ccc(OC)c2c1cc1n2CC(C)(C(=O)NC2CCCCC2)N(Cc2cccs2)C1=O (stereo not drawn)	i
COc1ccc(CNC(=O)c2sc(=S)n3c2[nH]c(=O)c2cc4c(cc23)OCO4)cc1	i
CCc1cc2c(cc3n2CC(C)(C(=O)NC2CCC(C)CC2)N(CCN(CC)CC)C3=O)s1 (stereo not drawn)	i
CCCNC(=O)NCCc1ncc(C)n1CC1CC1	i
COc1cc(C(=O)N2CCC(N3CCN(C)CC3)CC2)ccc1Nc1ncc2c(n1)N(C)c1ccccc1C(=O)N2C	i
CC1(C(=O)NC2CCCCCCC2)Cn2c(ccc2-c2ccco2)C(=O)N1Cc1ccc(F)cc1 (stereo not drawn)	i
Cc1cccc(N2CCN(CCNC(=O)CCc3nnc4n(CCC(C)C)c(=O)c5ccccc5n34)CC2)c1C	i
O=S(=O)(c1ccccc1)c1nnn2c1nc(NC1CCN(Cc3ccccc3)CC1)c1cc(Cl)ccc12	i
CCc1ccc(S(=O)(=O)c2nnn3c2nc(NCc2cccc(OC)c2)c2ccccc23)cc1	i
CC1=C[C@H](O)[C@H]2C(C)(C)CCC[C@]2(C)[C@@]1(O)CO	i
COc1ccc(-c2nc(-c3cc(C(F)(F)F)cc(C(F)(F)F)c3)n(Cc3ccc(C(N)=O)cc3)c2-c2ccc(OC)cc2)cc1	+
CC1CCN(S(=O)(=O)c2ccc3c(ccn3CCC(=O)NC3CCCC(C)C3C)c2)CC1 (stereo not drawn)	i
COc1ccc(-c2cc3n(n2)CC(C)(C(=O)NCc2ccccc2)N(Cc2ccc4c(c2)OCO4)C3=O)cc1 (stereo not drawn)	i
C[C@](Cc1ccc(O)c(O)c1)(NN)C(=O)O	+
Cc1cc2c(cc3n2CC(C)(C(=O)NC2CCCCCCC2)N(CCCN2CCCCC2)C3=O)o1 (stereo not drawn)	i
Cc1cnc(C2CCOCC2)n1C1CCN(S(=O)(=O)c2ccc3c(c2)OCCO3)CC1	i
CC(C)(O)/C=C1/C(=O)C(C)(C)C(=O)C(C)(C)C1(O)O[C@@H]1O[C@H](COC(=O)c2cc(O)c(O)c(O)c2)[C@@H](O)[C@H](O)[C@H]1O (stereo partly drawn)	+
CCOc1ccc(CN2C(=O)c3cc4ccc(OC)cc4n3CC2(C)C(=O)NC2CCCCC2)cc1 (stereo not drawn)	i
Cc1ccc2c(c1)c(-n1cccc1)c1n2CC(C)(C(=O)NC2CCC(C)CC2)N(Cc2ccco2)C1=O (stereo not drawn)	i
Cc1cc(C)cc(N2C(=O)c3cc4ccccc4n3CC2(C)C(=O)NCCC(C)C)c1 (stereo not drawn)	i
Cc1sc2c(c1C)C(c1ccc(Cl)cc1)=N[C@H](CC(=O)NCCCCNC(=O)COc1cccc3c1C(=O)N([C@H]1CCC(=O)NC1=O)C3=O)c1nnc(C)n1-2	+
CC1(C(=O)NC2CCCCCCC2)Cn2c(ccc2-c2ccco2)C(=O)N1Cc1cccc(F)c1 (stereo not drawn)	i
Nc1ncnc2c1c(-c1cccc(OCc3ccccc3)c1)cn2C1CC(CN2CCC2)C1 (stereo not drawn)	+
SMILES	Methyltransferases
CC(C)NC(=O)c1ccc2c(=O)nc3c(-c4ccccc4)n[nH]n3c2c1	i
CCC(NC(C)C)C(O)c1ccc(O)c(O)c1 (stereo not drawn)	i
CCOC(=O)N1CCC(CN(Cc2ccc(Cl)cc2)Cc2ccc([N+](=O)[O-])s2)C1 (stereo not drawn)	+
Cc1cc2c(cc3n2CC(C)(C(=O)NC2CCCCC2)N(Cc2ccccc2C)C3=O)o1 (stereo not drawn)	i
CN1C(=O)c2cc(C(=O)NCCCN3CCCCC3)nn2CC1(C)C(=O)NC1CCCC1 (stereo not drawn)	i
O=C1NC(=O)/C(=C/c2ccc3nccnc3c2)S1	i
Cc1ccc(N2CCN(S(=O)(=O)c3ccc4[nH]c5c(c4c3)CCCC5)CC2)c(C)c1	i
CC(C)C1c2cccn2CCN1C(=O)Nc1ccccc1Cl (stereo not drawn)	i
C=C1C(=O)O[C@@H]2C/C(C)=C\C(=O)/C=C(\C)[C@@H](OC(=O)/C(C)=C\C)[C@H](O)[C@@H]12	i
CCOc1cccc(C2c3cccn3-c3sc4c(c3CN2C(=O)NC(C)C)CCCC4)c1 (stereo not drawn)	i
CCOc1ccccc1CNC(=O)Cn1ccc2cc(S(=O)(=O)N3CCCCC3)ccc21	i
CN(C)CCCN1c2ccccc2Sc2ccc(Cl)cc21	i
CC(C)c1cc2c(N3CCN(C4=NCC(C)(C)S4)CC3)ncnc2s1	+
CC1(C(=O)NC2CCCCCC2)Cn2c(cc3occc32)C(=O)N1CCCN1CCCCCC1 (stereo not drawn)	i
CCCn1c(=O)c2cc(F)ccc2n2c(SCC(=O)N3CCN(c4ccc(F)cc4)CC3)nnc12	i
Cc1cnc(-c2cccnc2)n1CC1CCN(S(=O)(=O)c2ccccc2)CC1	i
Cc1ccc(NC(=O)CSc2nnc3n(Cc4ccccc4)c(=O)c4ccccc4n23)cc1	i
CC(=O)OC/C(=C/C(=O)O)CC[C@@H]1C(C)=CC(=O)[C@@H]2C(C)(C)CCC[C@@]12C	+
CCCC(=O)N(c1ccc(OCC)cc1)S(=O)(=O)c1ccc2c(c1)n(C)c(=O)n2C	i
COc1ccccc1CNC(=O)C1(C)Cn2nc(-c3ccccc3)cc2C(=O)N1Cc1ccccc1OC (stereo not drawn)	i
CC1CCC(NC(=O)C2(C)Cn3c(ccc3-c3ccccc3)C(=O)N2CC(C)c2ccccc2)CC1 (stereo not drawn)	i
O=S(=O)(c1ccccc1)c1nnn2c1nc(NC1CCN(Cc3ccccc3)CC1)c1ccccc12	i
CCOC(=O)c1cc2n(n1)CC(C)(C(=O)NC1CCC(C)CC1)N(Cc1cccc(OC)c1)C2=O (stereo not drawn)	i
COc1ccc(CNC(=O)CCCc2nnc3n4nc(-c5ccccc5)nc4c4ccccc4n23)cc1	i
Cc1cc(NC(=O)NCCN2CCC(O)(Cc3ccccc3)CC2)c2ccccc2n1	+
SMILES	Methyltransferases
CCCN1C(=O)c2cc3c(OC)ccc(OC)c3n2CC1(C)C(=O)NC1CCCC(C)C1C (stereo not drawn)	i
C=C1C(=O)O[C@@H]2[C@H]3C(C)=CC(=O)C3=C(C)CC[C@@H]12	i
CC1(CO)CC(O)C2(C)CCC3(C)C(=CCC4C5(C=O)CCC(OC6OC(C(=O)O)C(O)C(O)C6OC6OC(C(=O)O)C(O)C(O)C6O)C(C)(C)C5CCC43C)C2C1 (stereo not drawn)	+
COc1ccc(-c2nnc3n(Cc4ccccc4)c(=O)c4ccccc4n23)cc1	i
O=C(O)c1cc(-c2cccc(CO)c2)cc(S(=O)(=O)NC2CCCC2)c1	i
CSc1ccc(CCNC(=O)Cn2ccc3cc(S(=O)(=O)N4CCCCC4)ccc32)cc1	i
COC(=O)c1ncn2c1C(=O)N(c1cc(C)ccc1C)C(C)(C(=O)NC1CCCC1)C2 (stereo not drawn)	i
Cc1cc2c(cc1CC(=O)c1sccc1S(=O)(=O)Nc1onc(C)c1Cl)OCO2	+!
COCCNC(=O)c1ccc2c(=O)nc3c(-c4ccccc4)n[nH]n3c2c1	i
O=C(NCc1ccc2c(c1)OCO2)c1n[nH]nc1Nc1ccc(Cl)cc1	i
CC1CCCCC1NC(=O)C1(C)Cn2c(ccc2-c2ccco2)C(=O)N1Cc1ccc(Cl)cc1 (stereo not drawn)	i
CSc1cccc(N2C(=O)CSc3c(c4ccccc4n3C)C2C(=O)NCCC(C)C)c1 (stereo not drawn)	i

Compound activity from PubChem BioAssay.
